Screening results from PubChem.
MITF primary: inhibitors of human MITF; O75030; AlphaScreen MITF homodimerization, bead proximity signal; inhibition, % at 2.6 µM; hit rate 0.91% among 650,000; AID 1259374; in the data active = inhibition above about 50%;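 also: 0% = vehicle wells with protein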
FBW7 act: activators of human E3 ligase FBW7 | normalized activity (activation), % at 26.1 µM | AlphaScreen FBW7–phospho-cyclin E peptide binding, activator screen | hit rate 0.13% among 650,000; in the data active = normalized activity above about 1.9%;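 also: purified mutant Fbw7 with reduced substrate affinity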
Target sequence (Q969H0 whole entry, looked up): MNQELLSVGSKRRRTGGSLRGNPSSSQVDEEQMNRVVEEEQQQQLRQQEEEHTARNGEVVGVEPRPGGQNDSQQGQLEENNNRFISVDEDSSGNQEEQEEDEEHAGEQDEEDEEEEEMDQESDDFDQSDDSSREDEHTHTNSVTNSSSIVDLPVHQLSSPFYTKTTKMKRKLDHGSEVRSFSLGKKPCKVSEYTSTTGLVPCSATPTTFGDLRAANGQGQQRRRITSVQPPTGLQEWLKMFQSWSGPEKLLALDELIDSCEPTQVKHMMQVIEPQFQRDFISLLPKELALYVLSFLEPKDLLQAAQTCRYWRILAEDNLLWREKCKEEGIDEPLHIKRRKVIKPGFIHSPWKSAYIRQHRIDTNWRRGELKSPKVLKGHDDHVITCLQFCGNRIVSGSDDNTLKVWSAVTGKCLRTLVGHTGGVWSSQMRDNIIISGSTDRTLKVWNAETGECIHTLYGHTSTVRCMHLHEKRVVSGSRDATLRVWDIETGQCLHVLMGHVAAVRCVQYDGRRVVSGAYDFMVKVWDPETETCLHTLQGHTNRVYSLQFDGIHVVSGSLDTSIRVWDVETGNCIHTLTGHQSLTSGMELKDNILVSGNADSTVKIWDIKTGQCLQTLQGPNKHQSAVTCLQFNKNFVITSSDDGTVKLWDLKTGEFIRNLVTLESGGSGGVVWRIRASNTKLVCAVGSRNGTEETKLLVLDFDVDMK
GPR151 ag: human GPR151 activation; Q8TDV0; PathHunter beta-arrestin GPR151 cells, luminescence; activation, % at 11.2 µM; hit rate 1% among 650,000; AID 1508602; in the data active = activation above about 4.9%;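 also: 0% = median of compound wells and 100% = cells with positive control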
TEAD-YAP inh: TEAD-YAP interaction inhibition; HEK-TIYL cells, TEAD-Gal4/YAP UAS-luciferase luminescence; inhibition, % at 9.12 µM; hit rate 1.4% among 640,000; AID 1259422; in the data active = inhibition above about 32%;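 also: 0% = median of test compound wells and 100% = reference inhibitor wells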
* = called active by the depositor; · = not tested or not shown. This is a sample that favours compounds with a hit; in the whole collection about 3.5% have one here.

SMILES | MITF primary | FBW7 act | GPR151 ag | TEAD-YAP inh
C/C(=N\NC(=O)c1cc(-c2cccs2)[nH]n1)c1ccc(O)cc1 | -10 | 0 | -1 | -6
O=S(=O)(c1ccc(Br)cc1)N1CCSC1c1ccc2c3c(cccc13)CC2 (stereo unspecified) | -1 | 0 | 0 | -11
CC1CC(C)CN(C(=O)Cn2c(SCC(=O)N3CCOCC3)nc3ccccc32)C1 (stereo unspecified) | -15 | 1 | 0 | 7
COc1cc(/C=C(/C#N)C(=O)Nc2ccc(O)cc2)cc(Br)c1O | 0 | 0 | 2 | 43*
CN(C)c1ccc(/C=C/c2cc[n+](C)cc2)cc1 | -7 | 0 | 2 | 44*
CCN1C(=O)S/C(=C/c2cc(C)n(-c3ccc(O)cc3)c2C)C1=O | 4 | 0 | 0 | 80*
CCCOc1ccc(C2NC(=O)NC(C)=C2C(=O)OCCC(C)C)cc1 (stereo unspecified) | 27 | 0 | 0 | 5
CCCc1ccc(Oc2c(C(F)(F)F)oc3cc(OC(C)=O)ccc3c2=O)cc1 | 10 | 0 | -3 | 83*
CCn1c(O)c(/C=C2\C=Nc3ccc(Br)cc32)sc1=O | 15 | 0 | 1 | -9
O=C(CSCc1ccccc1Cl)N/N=C/c1ccco1 | 4 | 0 | 1 | 1
COc1cc(OC)nc(CSCCNC(=O)CCl)n1 | -1 | 0 | 1 | 10
CC(=O)N1CCc2c(sc(NC(=O)c3ccc(S(=O)(=O)N(C)C)cc3)c2C(N)=O)C1 | -2 | 0 | 1 | 18
COc1ccccc1C(=O)Nc1cccc(N2CCC(NCCc3cccs3)CC2)c1 | 20 | 0 | -1 | 51*
COc1cc(C(=O)Nc2ccccc2-c2nc3ccccc3s2)cc(OC)c1OC | -3 | 0 | -1 | 53*
CC(C)C(NC(=O)c1ccc(F)cc1)C(=O)O (stereo unspecified) | 3 | 0 | -1 | 1
N#C/C(=C\c1ccc(O)c(O)c1)C(=O)NCCCNC(=O)/C(C#N)=C/c1ccc(O)c(O)c1 | 96* | 0 | -1 | 1
O=C(Nc1cc(Oc2ccc(Cl)cc2Cl)cc([N+](=O)[O-])c1)C12CC3CC(C1)CC(n1cnc(Cl)n1)(C3)C2 | 10 | 0 | 2 | 9
OCCNc1nc(Nc2ccncc2)nc2c1ncn2-c1ccsc1 | 13 | 0 | 2 | 60*
CCOC(=O)c1c(NC(=O)CSc2nnc(C(C)C)n2C)sc(C)c1C | 5 | 0 | 2 | 1
O=C(NCCO)c1csc(Nc2ccc(C(F)(F)F)cc2)n1 | 1 | 0 | 1 | -3
CCOC(=O)N1CCc2c(sc3ncn(CC(=O)c4ccccc4)c(=O)c23)C1 | 4 | 1 | 0 | 49*
COCCNC(=O)c1cc(-c2cccc(O)c2)on1 | -22 | 0 | -1 | -7
Cc1nc2nc(CO)[nH]n2c(=O)c1Cc1ccccc1 | -16 | 0 | 0 | -3
COC(CNC(=O)C(=O)NCC1OCCN1S(=O)(=O)c1cccs1)OC (stereo unspecified) | 7 | 1 | -2 | -7
O=C(CSC(=S)N1CCOCC1)N1CCc2ccccc21 | 10 | 0 | 0 | -7
SMILES | MITF primary | FBW7 act | GPR151 ag | TEAD-YAP inh
Cc1ccc(/C=C2/SC(=S)N(CCC(=O)O)C2=O)o1 | 39 | 0 | 0 | 1
CCCOC(=O)c1ccc(NC(=O)c2cc(-c3ccc(Br)cc3)nc3ccccc23)cc1 | -4 | 0 | -1 | 7
CCOc1ccc(CC(=O)NCCn2ccnc2C)cc1 | 1 | 0 | 3 | 5
Oc1ccccc1/C=N/c1ccnn1-c1ccccc1 | 9 | 0 | -9 | 32*
O=C(Nc1ccc([N+](=O)[O-])cc1)c1ccc(N2C(=O)c3ccc([N+](=O)[O-])cc3C2=O)cc1 | 8 | 0 | 0 | -6
COc1cccc(CN(C)C(=O)c2cnc3cc(-c4cn[nH]c4)ccn23)c1 | -5 | 0 | -1 | 46*
O=S(=O)(Cc1ccc(Cl)cc1)Nc1ccc2c(c1)OCCO2 | 3 | 0 | 0 | 41*
CC(=O)c1ccc2c(c1)[nH]c1cc(C(C)=O)ccc12 | 10 | 0 | 0 | 46*
O=C1NC(=O)N(c2ccccc2)C(=O)C1C(c1ccccc1)c1ccccc1 (stereo unspecified) | 12 | 0 | 0 | 6
CC(C)N1CCc2c(sc(NC(=O)C(C)(C)C)c2C(N)=O)C1 | 13 | 1 | 0 | 74*
CC(C)=CC(=O)N1CCC(Oc2ccc(C(=O)NCCc3ccccc3)cc2)CC1 | 2 | 0 | -1 | -7
CCCNc1nc(-c2ccc(OC)nc2)nc2c1ncn2-c1ccccc1 | 7 | 0 | 0 | 33*
Cc1cc(C)n(CC2CCN(C(=O)c3cc4ccccc4[nH]3)CC2)n1 | -8 | 0 | -2 | -4
CCOc1cc(-c2nnc(SCC(=O)NCc3ccccc3)nc2-c2ccc(OC)c(OCC)c2)ccc1OC | 13 | 0 | 0 | 52*
OCCCNc1ccc2ncc(-c3ccc(F)cc3)n2n1 | 2 | 0 | -1 | 54*
O=C(NCc1ccccc1)c1ccc(-c2ccccc2[N+](=O)[O-])o1 | 4 | 0 | 0 | 6
COc1cccc(-c2nnc(SCC(=O)Nc3cc(Cl)ccc3OC)n2-n2cccc2)c1 | 6 | 0 | 1 | 52*
Oc1ccc(/C=N/Nc2nc(Nc3ccccc3)nc(Nc3ccccc3)n2)c(O)c1 | 8 | 0 | 0 | 51*
CC(C)C(=O)NC(=O)COC(=O)CNC(=O)c1ccccc1 | 15 | 0 | -2 | 0
Cc1ccnc(NC(c2ccc(C(C)C)cc2)c2ccc3cccnc3c2O)c1 (stereo unspecified) | 4 | 0 | 0 | 53*
CS(=O)(=O)Nc1ccc(-c2nnc(SCC(=O)Nc3ccccc3F)o2)cc1 | 6 | 0 | 0 | 37*
COc1cc(-c2oc3cc(O)cc(O)c3c(=O)c2OC[C@@H]2OC(O[C@@H]3O[C@@H](C)[C@H](O)[C@@H](O)[C@H]3O)[C@@H](O)[C@H](O)[C@@H]2O)ccc1O (stereo partly specified) | 17 | 0 | -1 | 1
O=C(/C=C/Nc1cccc2cccnc12)c1ccccc1 | 16 | 0 | -1 | -51
CNc1ccc(S(=O)(=O)N(C)Cc2cc(C)ccc2C)cc1[N+](=O)[O-] | 4 | 0 | 0 | 7
CC(C)n1cnc2c(NCCN3CCOCC3)nc(Nc3ccncc3)nc21 | 13 | 0 | 1 | 1
SMILES | MITF primary | FBW7 act | GPR151 ag | TEAD-YAP inh
CC(c1ccc([N+](=O)[O-])cc1)c1nc(-c2ccccn2)no1 (stereo unspecified) | 7 | 1 | 0 | 67*
NC(=O)c1ccccc1Nc1cc(NC(=O)Cc2ccc(F)cc2)ncc1F | 15 | 0 | -1 | 15
O=C(/C=C/c1ccccc1)N1CCN(Cc2nc(-c3ccc(F)cc3)cs2)CC1 | 10 | 0 | 0 | 39*
CCCNc1nc(Nc2cccnc2)nc2c1ncn2-c1ccsc1 | 0 | 0 | 0 | 61*
COc1ccc(NC(=O)C(=O)NCC2CCCN2S(=O)(=O)c2cccs2)cc1 (stereo unspecified) | 1 | 0 | 1 | 45*
O=C(Cc1ccc2c(c1)OCO2)Nc1cc(Nc2ccccc2C2=NCCN2)c(Cl)cn1 | 9 | 0 | 0 | 10
COC(=O)C1=C(C)N(c2ccc(Cl)c(Cl)c2)C(=O)C1 | -14 | 0 | 1 | 36*
CCCCC(=O)Nc1ccc(Nc2nc(C)cc(N3CCCC3)n2)cc1 | -18 | 0 | 0 | 65*
C/C(O)=C/c1nc2cccnc2nc1/C=C(/C)O | 73* | 0 | -1 | 7
Cc1c(Cl)cccc1-n1ncnc1-c1ccc(Br)cc1 | -25 | 0 | 0 | -5
